# Reference: PubChem BioAssay AID435005 (Broad Institute, 2010)
# Screen size: about 300,000 compounds; about 2,400 (0.8%) were called active.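 How the source made its calls: active means Every replicate reaches about 75%, or at least half do and their mean reaches it too (limit read from the data); inconclusive means At least half of replicates reach the limit but their mean does not; inactive means Under half of replicates reach the limit.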 The list comes from a sample in which actives are over-represented; it also holds similar structures and randomly drawn compounds.
# Assay: inhibitors of cytokine-induced beta cell apoptosis, primary screen, luminescence (AID 435005);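 further: 0% = cytokine-treated negative control wells and 100% = positive control rescue; higher means more ATP so stronger rescue from cytokine killing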
# Settings: INS-1E cytokine-induced death, ATP luminescence, 48 h; active compounds read high; percent of positive-control rescue, neutral wells zero; concentration not given here
row,Structure (SMILES),protection from apoptosis
1,Cc1ccc(/C=C/C(=O)Nc2ccc([N+](=O)[O-])c(NC(=O)/C=C/c3ccc(C)o3)c2)o1,2.69% (inactive)
2,CCOc1ccc(NC(=O)CCC(=O)N/N=C/c2ccc([N+](=O)[O-])s2)cc1,-9.66% (inactive)
3,COc1ccccc1NC(=O)CCCc1c[nH]c2ccccc12,6.21% (inactive)
4,Cc1cc(N/N=C\c2ccc(Br)cc2)nc(-n2nc(C)cc2C)n1,101% (active)
5,C/C(=N\NC(=O)c1ccoc1C)c1ccccc1O,79.7% (active)
6,COc1ccc(NC(=O)CN(C)CC(=O)Nc2cccc(C(F)(F)F)c2)cc1,-3.94% (inactive)
7,COc1cc(/C=C/C(=O)OCC(=O)c2ccccc2)cc(OC)c1OC,-3.69% (inactive)
8,CC(Sc1ccccc1F)C(=O)Nc1cccc(S(=O)(=O)N2CCOCC2)c1 (stereo not given),-3.25% (inactive)
9,COc1ccc(Sc2nc(-c3ccccc3)ncc2OC)cc1,-2.84% (inactive)
10,CN(c1ccccc1)S(=O)(=O)c1cccc(NC(=O)Cc2ccc(Cl)cc2)c1,14.2% (inactive)
11,Cc1nc2ccccc2nc1N/N=C/c1ccc(O)cc1O,86.1% (active)
12,CCOC(=O)c1ccc(NC(=O)Cn2nnc(-c3ccc(C)cc3)n2)cc1,3.31% (inactive)
13,CC(C)(C)NS(=O)(=O)NC(=O)C1=C(N2CCCC2)COC1=O,-7.92% (inactive)
14,Oc1ccc2ccccc2c1N=Nc1nccs1,83.9% (active)
15,CCOc1cc(N2CCOCC2)c(OCC)cc1NC(=O)COc1cccc2cccnc12,102% (active)
16,CCN(CC)c1ccc(/C=N/NC(=O)CNC(=O)c2cccnc2)cc1,4.98% (inactive)
17,CCOC(=O)c1cnc(-n2nc(C)cc2C)nc1Nc1cccc(C(C)=O)c1,8.92% (inactive)
18,CC(=O)Nc1ccc(NC(=O)COc2ncnc3ccccc23)cc1,1.06% (inactive)
19,COc1ccc(Cl)cc1NC(=O)COC(=O)c1ccc(Br)o1,-10.1% (inactive)
20,CC(=O)NC(=S)Nc1ccc(NC(=O)c2cccnc2)cc1,-1.43% (inactive)
21,CC(C)(C)OC(=O)C[C@@H]1C/C=C\C[C@@H](CC(=O)N[C@H](CO)Cc2ccccc2)C(=O)NC[C@@H](c2ccccc2)OC1=O,6.98% (inactive)
22,CCn1ccnc1CN(C)C(=O)c1cc(COc2ccc(-n3cncn3)cc2)on1,-3.2% (inactive)
23,Cc1ccc(SCc2c(C(=O)N/N=C/C3CC=CCC3)nnn2-c2nonc2N)cc1 (stereo not given),-2.44% (inactive)
24,C=CCC1(CC=C)CCCN1C(=O)c1cc(COc2ccc(-n3cncn3)cc2)on1,104% (active)
25,CCC(=O)/C(=C(/O)c1ccccc1)c1nc2ccccc2[nH]1,-5.02% (inactive)

row,Structure (SMILES),protection from apoptosis
1,Cc1ccc(C(=O)Nc2ccc3c(c2)OCCO3)cc1S(=O)(=O)N1CCOCC1,10.2% (inactive)
2,O=C(OCCN1C(=O)c2ccccc2C1=O)[C@@H]1CC(O)CN1S(=O)(=O)c1ccccc1[N+](=O)[O-] (stereo not given in full),4.37% (inactive)
3,CC(OC(=O)c1cc2ccccc2[nH]1)C(=O)N(C)c1ccccc1 (stereo not given),-1.05% (inactive)
4,CN(C)C(=O)COC(=O)c1cccc(S(=O)(=O)N2CC3(C)CC2CC(C)(C)C3)c1 (stereo not given),-3.78% (inactive)
5,CC(=O)NCC(=O)NC1CCCc2c1cnn2-c1ccccc1F (stereo not given),-7.28% (inactive)
6,O=C1/C(=C\c2cccnc2)CN(Cc2ccccc2)C/C1=C\c1cccnc1,83.8% (active)
7,Cc1ccc(SCc2c(C(=O)N/N=C/c3cccnc3)nnn2-c2nonc2N)cc1,-3.56% (inactive)
8,Cc1nc2ccccc2cc1OCc1ccc(F)cc1,95.4% (active)
9,CCC(=O)NC(Nc1nc2ccc(C)cc2s1)(C(=O)OC)C(F)(F)F (stereo not given),-2.12% (inactive)
10,CCc1ccc(-n2c(SCc3cc(=O)n4cc(Br)ccc4n3)nc3[nH]ncc3c2=O)cc1,16.3% (inactive)
11,COc1ccc(C(=O)Nc2cc(S(=O)(=O)N3CCCC3)ccc2Cl)cc1,-1.79% (inactive)
12,N#Cc1cccc(Nc2c3c(nc4ccccc24)CCCC3)c1,10.5% (inactive)
13,CS(=O)(=O)c1ccc2nc(NC(=O)c3ccc(N4CCCC4=O)cc3)sc2c1,2.56% (inactive)
14,Cc1ccc(NC(=O)OCc2cncs2)cc1,-4.61% (inactive)
15,Cc1ccc(Cl)cc1NC(=O)c1ccccn1,-1.51% (inactive)
16,Cc1ccc(C(=O)O)cc1NC(=O)c1ccc(Cn2nc(C)c(Cl)c2C)o1,1.11% (inactive)
17,CCOC(=O)c1c(-c2ccc(C)cc2)csc1/N=C(\C)C1=C(O)c2ccccc2C1=O,-5.12% (inactive)
18,COc1ccc(Nc2ccc([N+](=O)[O-])cn2)cn1,-4.41% (inactive)
19,CCn1nc(C(=O)Nc2ccc(N3CCOCC3)cc2)c2ccccc2c1=O,-0.317% (inactive)
20,Cc1cc(N2CCCC2)ccc1NC(=O)COc1ccc(Cl)cc1,-16.4% (inactive)
21,O=C1C=C(c2cc(C(F)(F)F)cc(C(F)(F)F)c2)C[C@@H](c2ccc3c(c2)OCO3)C1,7.25% (inactive)
22,CC(=O)N1CCCc2cc(S(=O)(=O)N3CCCC(C(=O)NCc4ccc(Cl)cc4)C3)ccc21 (stereo not given),4.03% (inactive)
23,O=S(=O)(O)Oc1c[nH]c2ccccc12,95.8% (active)
24,O=C(CSc1nnc(N2CCOCC2)n1-c1cccc(F)c1)N1CCN(c2ccccn2)CC1,-0.686% (inactive)
25,C=CCC[C@H](Cc1ccc(F)cc1)C(=O)OC[C@H](C)NC(=O)[C@H](CC=C)CC(=O)N(CCO)Cc1ccccc1,2.93% (inactive)
